High-throughput results (PubChem BioAssay)
D1 ag: human D1 receptor agonism. HEK293 T-REx D1 cells, calcium flux, agonist mode. activation, % at 2 µM. 360,000 tested, 1% active. AID 504660; in the data active means activation above about 30%
Target sequence (P21728 whole entry, looked up): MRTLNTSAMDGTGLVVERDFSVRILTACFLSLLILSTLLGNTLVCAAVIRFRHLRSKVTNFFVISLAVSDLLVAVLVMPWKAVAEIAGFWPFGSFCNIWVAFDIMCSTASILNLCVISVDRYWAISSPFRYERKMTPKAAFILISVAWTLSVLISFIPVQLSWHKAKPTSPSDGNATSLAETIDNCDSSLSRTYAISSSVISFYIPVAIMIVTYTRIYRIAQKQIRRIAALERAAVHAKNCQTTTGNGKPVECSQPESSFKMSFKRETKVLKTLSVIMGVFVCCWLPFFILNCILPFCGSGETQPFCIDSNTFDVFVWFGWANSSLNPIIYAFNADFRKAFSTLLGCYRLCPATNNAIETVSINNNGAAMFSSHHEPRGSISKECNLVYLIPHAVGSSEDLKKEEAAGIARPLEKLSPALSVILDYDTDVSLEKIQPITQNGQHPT
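Inducible HEK293 T-REx D1 cells, force-coupled to calcium signalling, were plated at 4000 cells/well with tetracycline and held overnight at 30 C. After no-wash calcium dye loading, compound-evoked calcium rise over 180 s flagged agonists.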
D1 potentiator: human D1 dopamine receptor positive modulation; P21728; HEK293 TREx D1 cells, calcium flux, dopamine EC20 potentiation; potentiation, % at 10 µM; 360,000 tested, 0.036% active; AID 504651; in the data active means potentiation above about 30%
DRD3 antagonist: D3 dopamine receptor (human) antagonism. P35462. D3R cells, DiscoveRx beta-arrestin luminescence, antagonist mode; active compounds read low. max response, negative = inhibition, %. 360,000 tested, 2.5% active; in the data active means max response below about -50%; inconclusive means no clear call, values can overlap the other calls
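Cells expressing the human receptor were seeded at 1500 cells/well, incubated overnight at 37 degrees C in 5% CO2, then exposed to library compounds with dopamine controls for 90 minutes at 37 degrees C before luminescent detection.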
D1 antag: blocks dopamine activation of the human D1 receptor. P21728. HEK293 TREx D1 cells, calcium flux, dopamine EC80; active compounds read low. activity change, negative = inhibition, % at 10 µM. 360,000 tested, 3.2% active. AID 504652; in the data active means activity change below about -30%
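Allosteric or orthosteric antagonism assessed as attenuation of the calcium response to EC80 dopamine, added 180 s after compound, in induced HEK293 Trex D1 cells loaded with no-wash calcium dye.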
DRD3 agonist: D3 dopamine receptor (human) agonism | P35462 | 410,000 tested, 0.58% active | D3R DiscoveRx beta-arrestin cells, luminescence, 90 min | AID 652048 | max activation, %; in the data active means max activation above about 30%
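Agonist mode: compounds and dopamine controls were applied to plated cells for 90 min at 37 degrees C after an overnight attachment at 1500 cells/well. Luminescent read-out followed 30 - 60 minutes at room temperature with DiscoveRx detection reagent.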
Of the large screens only hits and unclear results are named; the others gave an inactive call; ! = not confirmed by another sample. A selection: hits, their analogues and other compounds. The true share with any hit is near 6%.

Cc1cc(CNC(=O)COc2ccccc2)c2ccccc2n1	D1 antag -35.4
Cc1cc(C)c(NC(=O)Cn2nnc(C(=O)Nc3ccc(F)cc3F)c2N)c(C)c1	D1 antag -68!
CC[C@]12c3[nH]c4cc(-c5ccco5)ccc4c3CCN1C(=O)[C@@H](CC(=O)NCC13CC4CC(CC(C4)C1)C3)C[C@@H]2C(=O)N1CCN(C(=O)C2CC2)CC1	DRD3 antagonist -53.7 (no result: D1 ag, D1 potentiator, D1 antag)
COc1ccc(S(=O)(=O)N2CCC(NC(=O)c3cccnc3)CC2)cc1	none
Oc1ccc(Br)cc1/C=N/Nc1nc(N2CCCCC2)nc(N2CCOCC2)n1	none
CC(C)(C)c1ccccc1OCCCCN1CCCC1	DRD3 antagonist -68.0
Cc1cc(N2CCN(c3ccccc3)CC2)nc(-c2ccccc2O)n1	none
COc1ccc(NC(=O)CN(c2ccc(OC)c(Cl)c2)S(=O)(=O)c2ccccc2)c(OC)c1	none
Cn1cc(SCC(=O)Nc2ccc3c(c2)OCO3)c2ccccc21	D1 antag -35 (no result: D1 potentiator)
Cn1c2cc(Br)sc2c2cnn(Cc3c(F)cccc3F)c(=O)c21	none (no result: DRD3 antagonist, DRD3 agonist)
CN(C)c1ccc(CNC(=O)Cn2c(=O)oc3cc(S(=O)(=O)N4CCCCCC4)ccc32)cc1	none (no result: DRD3 antagonist)
CN1CCN(C(=O)/C(=C\c2ccccc2)c2ccccc2)CC1	DRD3 antagonist -54.6
Clc1ncnc2scc(-c3ccc(Br)cc3)c12	DRD3 antagonist -54.1
CCOc1ccccc1CNC(=O)c1ccc(Sc2ccc(Cl)cc2)c(NC(C)=O)c1	D1 antag -39
COc1ccc(-c2cnc(C(N)=O)c(=O)[nH]2)cc1	none (no result: D1 ag, D1 potentiator, D1 antag)
CC(C)=NOc1nc(N2CCOCC2)nc(N2CCOCC2)n1	none
OCc1ccccc1OCCCOc1cccc2cccnc12	D1 antag -30.6
Cc1ccc(S(=O)(=O)N/N=C\c2cc([N+](=O)[O-])ccc2Cl)cc1	DRD3 antagonist -63
COc1ccccc1NC(=S)NNC(=O)c1ccccc1	DRD3 antagonist -72 (no result: D1 ag, D1 potentiator, D1 antag)
O=C(N/N=C\c1c(O)ccc2ccccc12)c1ccc(Cn2cccn2)o1	D1 antag -30.2
O=C(c1ccccc1)n1c2ccccc2c(=O)n1-c1ccccc1CCl	none (no result: D1 ag, D1 potentiator, D1 antag)
O=C(NCCc1ccccc1)c1ccc(Cl)cc1[N+](=O)[O-]	none
CCc1cc2c(=O)[nH]c(-c3ccccn3)nc2s1	DRD3 antagonist -68
CC1=C(C(=O)OC(C)C)C(c2cccs2)C(C(=O)OC(C)C)=C(C)N1	D1 antag -32
CCc1nc2ccc(C(=O)N3CCCC(C(N)=O)C3)cn2c1N(CCC(C)C)CCN(C)C (centres undefined)	none (no result: D1 ag, D1 potentiator, D1 antag)
COc1ccc2c(c1)c(=O)c(C(=O)c1ccc(Cl)cc1)cn2CC(=O)Nc1ccc2c(c1)OCO2	none (no result: DRD3 antagonist)
Cc1ncc(CO)c(CNc2ccc(Oc3ccccc3)cc2)c1O	D1 antag -37
O=C(CCNS(=O)(=O)c1ccccc1)Nc1ccccc1	none
CCCN(CCC)S(=O)(=O)c1ccc(Cl)c(OC)c1	none
CCNC(=O)N1CCN(CCCC(c2ccc(F)cc2)c2ccc(F)cc2)CC1	DRD3 antagonist -114, D1 antag -73
CS(=O)(=O)c1nc(-c2ccccc2)cc(C(F)(F)F)n1	DRD3 antagonist -120
COCCNC(=O)CS(=O)Cc1nc(-c2ccc(Cl)cc2)oc1C (centres undefined)	none
O=C(O)c1ccc(/C=C2\SC(=S)N(Nc3ccccc3)C2=O)cc1	none
Clc1ccc(Cl)c(OCCN2CCCC2)c1	DRD3 antagonist -75
CCc1ccc(NC(=O)CSc2ccc3nc(-c4ccc(OC)cc4)cn3n2)cc1	none (no result: DRD3 antagonist)
Cc1ccc(CS(=O)(=O)c2ccccc2-c2nnc(-c3ccc(Cl)cc3)o2)cc1	D1 antag -39
